Experimental data taken from ChEMBL document CHEMBL5724796, “Tm Shift (DSF) assay results for EUbOPEN Chemogenomics Library” (2024).
Non-standard residues stand in square brackets, D forms with d. Residues, ends and D or L forms follow the SMILES beside them. *: point of attachment. Benzoyl(4-tBu) = CC(C)(C)c1ccc(C(=O)*)cc1; Lys(Et2) = CCN(CC)CCCC[C@H](N)C(=O)O; Cbz = O=C(OCc1ccccc1)*; CH2Cl = ClC*; CH2F = FC*

Molecular target: Tyrosine-protein kinase ABL1 (Homo sapiens) (UniProt P00519)
Conditions: Compound concentration 20.0 uM

Chain of Tyrosine-protein kinase ABL1 (Homo sapiens) (P00519 whole entry): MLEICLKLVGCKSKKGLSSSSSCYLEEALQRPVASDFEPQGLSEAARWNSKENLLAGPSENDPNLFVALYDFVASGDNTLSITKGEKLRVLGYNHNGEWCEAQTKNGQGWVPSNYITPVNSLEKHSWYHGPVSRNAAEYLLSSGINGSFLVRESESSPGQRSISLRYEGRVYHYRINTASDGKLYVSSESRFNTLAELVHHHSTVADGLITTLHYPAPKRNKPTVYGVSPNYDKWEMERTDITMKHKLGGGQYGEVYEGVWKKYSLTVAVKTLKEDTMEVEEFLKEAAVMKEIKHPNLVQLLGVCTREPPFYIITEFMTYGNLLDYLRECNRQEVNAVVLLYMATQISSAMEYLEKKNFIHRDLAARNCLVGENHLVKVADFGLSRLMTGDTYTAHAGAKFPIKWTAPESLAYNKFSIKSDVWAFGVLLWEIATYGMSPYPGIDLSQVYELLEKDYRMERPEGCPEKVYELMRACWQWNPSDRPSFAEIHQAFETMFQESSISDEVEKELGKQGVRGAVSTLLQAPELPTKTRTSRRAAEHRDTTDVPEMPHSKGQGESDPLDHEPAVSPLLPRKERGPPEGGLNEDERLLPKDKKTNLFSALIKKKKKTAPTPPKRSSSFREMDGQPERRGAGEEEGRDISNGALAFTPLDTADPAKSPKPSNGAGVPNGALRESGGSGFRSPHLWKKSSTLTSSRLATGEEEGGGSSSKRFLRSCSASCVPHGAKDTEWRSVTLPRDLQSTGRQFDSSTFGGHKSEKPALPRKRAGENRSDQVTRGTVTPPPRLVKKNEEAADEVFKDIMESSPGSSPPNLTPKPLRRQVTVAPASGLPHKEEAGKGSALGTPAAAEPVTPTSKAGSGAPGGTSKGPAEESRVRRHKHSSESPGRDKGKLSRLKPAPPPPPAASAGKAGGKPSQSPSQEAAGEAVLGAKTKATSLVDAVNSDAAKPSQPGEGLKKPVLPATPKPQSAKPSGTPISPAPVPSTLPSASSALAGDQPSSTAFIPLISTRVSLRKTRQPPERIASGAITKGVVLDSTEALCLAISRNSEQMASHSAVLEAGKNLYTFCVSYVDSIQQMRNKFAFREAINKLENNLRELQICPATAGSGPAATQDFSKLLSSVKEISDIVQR

With `O=C(NCC1CCOCC1)c1n[nH]cc1NC(=O)c1c(F)cccc1F` as the compound, how does the ΔTm read?
The ΔTm was 0.15 °C.

How did the ΔTm turn out when `Oc1ccc(-c2c(-c3ccccc3)nn3c(C(F)(F)F)cc(C(F)(F)F)nc23)cc1` was run?
Its ΔTm is 2.06 °C.

`CNC(=O)O[C@H]1COc2ccc(N3CCN(C4COC4)CC3)cc2[C@@H]1NC(=O)c1ccc(F)cc1` was tested. Which ΔTm did it give?
The ΔTm was 0.28 °C.

How did the ΔTm turn out when `CN(CCCCCCNc1ccnc2cc(Cl)ccc12)CCCCCCNc1ccnc2cc(Cl)ccc12` was run?
The ΔTm was -1.1 °C.

`COc1cc(-c2cn(C)c(=O)c3cnccc23)cc(OC)c1CN(C)CC(=O)NCCOCCOCCNc1cccc2c1C(=O)N(C1CCC(=O)NC1=O)C2=O` (centres undefined) was tested. Which ΔTm did it give?
Its ΔTm is 0.07 °C.

`CC(C)c1c(-c2cnn(C(C)(C)C)c2)[nH]c2c(C#N)cnn2c1=O` was tested. Which ΔTm did it give?
Its ΔTm is 0.32 °C.

For `CS(=O)(=O)c1ccc(-c2nnc(C=Cc3nnc(-c4ccc(C#N)cc4)o3)n2-c2ccccc2Cl)nc1`, which ΔTm is on record?
Its ΔTm is 0.4 °C.

Which ΔTm does the source give for `O=C(N1CCCCC1c1ccccc1)n1cc(-c2ccc(-c3cccc(CO)c3)cc2)nn1` (centres undefined) here?
The ΔTm was -2.74 °C.

`CS(=O)(=O)c1ccc(Oc2cc(F)cc(C#N)c2)c2c1C(O)C(F)C2` (centres undefined) was tested. Which ΔTm did it give?
The ΔTm was 0.53 °C.

For `NS(=O)(=O)c1cc(-c2nnn[nH]2)c(NCc2cccs2)cc1Cl`, which ΔTm is on record?
Its ΔTm is 0.69 °C.

With `CCn1nc(C2CC2)cc1Nc1nc(C(=O)NC)nc2[nH]c3cc(-c4c(C)noc4C)c(OC)cc3c12` as the compound, how does the ΔTm read?
The ΔTm was 0.56 °C.

For `COCCOCCn1nc2c(c1C)-c1c(Cl)ccc3c1c(C)c(C(=O)O)n3CCCOc1cc(cc3c(F)c(Cl)ccc13)CCc1cc(nn1C)CSC2`, which ΔTm is on record?
The ΔTm was -1.69 °C.

For `CN(CC[C@@H](Oc1ccc(-c2ccccc2)cc1)c1ccc(F)cc1)CC(=O)O`, which ΔTm is on record?
The ΔTm was 0.28 °C.

How did the ΔTm turn out when `Cc1ccsc1C(=CCCN1CCC[C@@H](C(=O)O)C1)c1sccc1C` was run?
The ΔTm was 0.26 °C.

`O=C1Nc2ccccc2C2(CCN(CC(Cc3ccccc3)Nc3nc4ccc(F)cc4s3)CC2)N1` (centres undefined) was tested. Which ΔTm did it give?
Its ΔTm is 0.77 °C.

Which ΔTm does the source give for `CCCOc1cccc(Oc2cc3c(cc2NS(=O)(=O)c2cccc(C(=O)NCCOCCOCCOCC(=O)N[C@H](C(=O)N4C[C@H](O)C[C@H]4C(=O)NCc4ccc(-c5scnc5C)cc4)C(C)(C)C)c2)n(C)c(=O)n3C)c1` here?
The ΔTm was 0.11 °C.

Which ΔTm does the source give for `CN(CCC(Oc1ccc(-c2ccccc2)cc1)c1ccc(F)cc1)CC(=O)O` (centres undefined) here?
Its ΔTm is 0.52 °C.

`C[C@]1(c2nc3c(C(N)=O)cccc3[nH]2)CCCN1` was tested. Which ΔTm did it give?
Its ΔTm is 0.02 °C.

How did the ΔTm turn out when `CCN(CC)CCCC[C@H](NC(=O)[C@H](CC(C)C)NC(=O)[C@H](C)NC(=O)[C@H](Cc1ccccc1)NC(=O)c1ccc(C(C)(C)C)cc1)C(=O)N[C@@H](CO)C(=O)OC` ({Benzoyl(4-tBu)}-FAL[Lys(Et2)]S-OMe) was run?
Its ΔTm is 0.51 °C.

Which ΔTm does the source give for `CN1CC(=O)N2[C@H](c3ccc4c(c3)OCO4)c3[nH]c4ccccc4c3C[C@@H]2C1=O` here?
The ΔTm was 0.48 °C.

Which ΔTm does the source give for `CC(=O)N[C@@H](Cc1ccccc1)C(=O)N[C@@H](CC(C)C)C(=O)N[C@H](C(=O)N[C@@H](CC(=O)O)C(=O)CCl)[C@@H](C)O` (Ac-FLTD-CH2Cl) here?
Its ΔTm is 0.28 °C.

Which ΔTm does the source give for `CCOC(=O)Oc1c(OC)cc(C(=O)O[C@H]2C[C@H]3CN4CCc5c([nH]c6cc(OC)ccc56)[C@@H]4C[C@H]3[C@@H](C(=O)OC)[C@@H]2OC)cc1OC` here?
Its ΔTm is 0.54 °C.

Which ΔTm does the source give for `COC(=O)CC[C@H](NC(=O)[C@H](C)NC(=O)OCc1ccccc1)C(=O)N[C@H](C(=O)N[C@@H](CC(=O)OC)C(=O)CF)C(C)C` (Cbz-AE(OMe)VD(OMe)-CH2F) here?
Its ΔTm is 0.32 °C.

Which ΔTm does the source give for `CCN(c1cc(-c2ccc(CN3CCOCC3)cc2)cc(C(=O)NCc2c(C)cc(C)[nH]c2=O)c1C)C1CCOCC1` here?
Its ΔTm is 0.22 °C.

`Cc1cccc(N/N=C(\C(=O)c2cccs2)C(=O)C(F)(F)F)c1` was tested. Which ΔTm did it give?
The ΔTm was 0.48 °C.

With `CCN(CC)c1ccc(C2=NNC(=O)C[C@H]2C)cc1[N+](=O)[O-]` as the compound, how does the ΔTm read?
Its ΔTm is 0.04 °C.

For `CCC(=O)N1CCOc2c(cc(-c3cc(OC)cc(OC)c3)cc2C(=O)N[C@H]2CCCN(C)C2)C1`, which ΔTm is on record?
The ΔTm was 0.72 °C.

How did the ΔTm turn out when `CCN(C(=O)c1cc(F)ccc1Oc1cncnc1N1CC2(CCN(C[C@H]3CC[C@H](NS(=O)(=O)CC)CC3)CC2)C1)C(C)C` was run?
The ΔTm was 0.7 °C.

With `C[C@H](NC(=O)c1cn(C2(C#N)CC2)cn1)C(=O)Nc1nc(-c2cccc(-c3ccn(C)n3)c2)cs1` as the compound, how does the ΔTm read?
The ΔTm was 0.58 °C.

For `N#Cc1ccc(-c2c3n(c4cccnc24)CCN(C2CC2)C3=O)cc1F`, which ΔTm is on record?
Its ΔTm is 0.62 °C.

Which ΔTm does the source give for `CC1(C)Cn2nc(-c3ccc(F)cn3)c(-c3ccnc4[nH]ncc34)c2CO1` here?
Its ΔTm is 2.43 °C.

Which ΔTm does the source give for `O=C(NCCCOc1ccc2[nH]c(=O)ccc2c1)N(C1CC1)[C@@H]1CCCC[C@H]1O` here?
Its ΔTm is 0.31 °C.

For `CC(C)(C)OC(=O)NCCCCCN(CCc1ccccc1)C(=O)n1cc(-c2ccc(OC(F)(F)F)cc2)nn1`, which ΔTm is on record?
Its ΔTm is -0.13 °C.

How did the ΔTm turn out when `CCCCCCNC(=O)n1cc(F)c(=O)[nH]c1=O` was run?
The ΔTm was 0.09 °C.

`CNC(=O)N1CCc2c(c(N3CCCc4cc(-c5cnn(C)c5)c(C(F)F)cc43)nn2C2CCOCC2)C1` was tested. Which ΔTm did it give?
The ΔTm was 0.09 °C.

For `CNCC[C@@H](Oc1ccccc1C)c1ccccc1`, which ΔTm is on record?
The ΔTm was 0.14 °C.

Which ΔTm does the source give for `CC1C(C#N)=C(N)OC2=C1C(=O)CC(c1cccc3ccccc13)C2` (centres undefined) here?
The ΔTm was 0.3 °C.

How did the ΔTm turn out when `Cn1nc2c(=O)n(CC3(O)CCN(C(=O)C[C@H](c4ccccc4)C(F)(F)F)CC3)cnc2c1-c1ccc(CN)cc1` was run?
Its ΔTm is 0.68 °C.

`CCCCCCCCCCCCC/C=C/[C@@H](O)[C@H](CO)NC(=O)CCl` was tested. Which ΔTm did it give?
Its ΔTm is 0.07 °C.
